Test results taken from PubChem BioAssay (NCATS).
Records with an inconclusive call do not appear. Active and inactive are the calls of the source. Unless noted, calls follow the shape of the dose curve; as a rule, active = well fitted curve in the direction sought with a large enough effect; inconclusive = small, poorly fitted or top-dose-only effect, or another doubt; inactive = no such curve, though single readings can be large; an effect the other way counts as inactive or inconclusive.

Tests used:
[1] = Cellular Toxicity (caspase-3) HepG2 (AID 654);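 also: cells exposed to compound for 16 hours before reading; 0% = DMSO alone and 100% = caspase signal from 100 µM tamoxifen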
In short: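 Luminescent Caspase-Glo 3/7 readout after 16 hr compound exposure of human hepatocellular carcinoma HepG2 cells at 37 °C; qHTS concentration-response, normalized DMSO = 0%, 100 uM tamoxifen = 100%; AC50 by standard Hill equation.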

[2] = Cellular Toxicity (caspase-3) HUV-EC-C (AID 656);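 also: 0% = DMSO basal and 100% = 100 µM tamoxifen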
In short: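 qHTS; HUV-EC-C, 1000 cells/well; 5 hr settle, 16 hr cmpd, 37°C; Caspase-Glo 3/7, 20 min RT; luminescence. Norm: DMSO = 0%, tamoxifen 100 uM = 100%. Hill-fit AC50.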

[3] = Cellular Toxicity (caspase-3) SHSY5Y (AID 657)
In short: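 qHTS, SH-SY5Y, 1500 cells/well, 5 h pre-incubation 37 °C; compound 16 h 37 °C; Caspase-Glo 3/7 1 h RT; luminescence. Norm.: DMSO = 0, 10 uM staurosporine = 100%. Hill fit → AC50.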

[4] = Cellular Toxicity (caspase-3) BJ (AID 658);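 also: 0% = DMSO basal and 100% = 10 µM staurosporine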
In short: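 qHTS, BJ fibroblasts, 1000 cells/well; 5 hr preincubation, 16 hr compound, 37 °C; Caspase-Glo 3/7 reagent, 1 hr RT; luminescence. DMSO = 0%, 10 uM staurosporine = 100%. Hill-equation AC50.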

[5] = Cellular Toxicity (caspase-3) Mesangial (AID 660);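 also: combined caspase 3 and 7 activity read by Caspase-Glo luminescence; cells exposed to compound for 16 h before the caspase read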
In short: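 Luminescent Caspase-Glo 3/7 readout (aminoluciferin substrate cleavage, 20 min RT) after 16 h compound exposure at 37 °C of normal human mesangial cells. Signal increase normalized between DMSO basal and 100 uM tamoxifen; Hill-equation AC50.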

[6] = Cellular Toxicity (caspase-3) SK-N-SH (AID 661);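 also: 0% = DMSO basal and 100% = 10 µM staurosporine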
In short: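 Luminescent Caspase-Glo 3/7 read-out after 16 hr compound exposure of SK-N-SH neuroblastoma cells at 37 °C. Signal increase normalized to DMSO (basal) and 10 uM staurosporine (100%); AC50 from Hill equation fits of qHTS concentration-response data.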

[7] = Cellular Toxicity (caspase-3) H-4-II-E (AID 663); details: Potency: caspase-3 activation;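 also: cells exposed to compound for 16 hr before readout; 0% = DMSO basal and 100% = 100 µM tamoxifen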
In short: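 H-4-II-E rat hepatoma, 1500 cells/well, 5 hr settle at 37 °C; compound 16 hr, 37 °C, complete medium; Caspase-Glo 3/7, 20 min RT; luminescence. DMSO = 0%, 100 uM tamoxifen = 100%; Hill-equation AC50.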

[8] = Cellular Toxicity (caspase-3) N2a (AID 665);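 also: compound exposure lasted 16 h at 37 °C before readout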
In short: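 Luminescent Caspase-Glo 3/7 readout in N2a mouse neuroblastoma cells after 16 h compound exposure at 37 °C. Signal scaled to DMSO (basal) and 10 uM staurosporine (100%). Concentration-response fitted with Hill equation for AC50.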

[9] = Cell Viability - LYMP2-001 (AID 921);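 also: series mostly up to about 92 µM; 0% = DMSO only and full inhibition = tetraoctylammonium bromide control wells; nearly all actives have a fitted effect of over 70% in size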
In short: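 Steps: seed 2500 lymphoblastoid cells/well; 5 hr, 37 C; add compound; 24 hr, 37 C; CellTiter-Glo reagent, 30 min room temperature; read luminescence. Concentration-response modeled by Hill equation for AC50.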

[10] = Cell Viability - LYMP1-002 - Assay at 16 hr (AID 948);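 also: 0% = DMSO alone and full effect = 92 µM tetraoctylammonium bromide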
In short: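 Seed 2500 LYMP1-002 cells per well in complete medium and hold 5 hr at 37 C. Add compound across a concentration series and incubate 16 hr at 37 C. Add CellTiter-Glo, wait 30 min at room temperature, read luminescence.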

[11] = MultiTox-Fluor Cytotoxicity Assay - LYMP1-003 - Dead Cells (AID 961);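 also: 0% = DMSO and 100% = tetraoctylammonium bromide; nearly all actives have a fitted effect of over 70% in size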
In short: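 LYMP1-003 human lymphoblastoid cells (2500/well) exposed to compound 16 h at 37 C in complete medium; dead-cell protease read with bis-AAF-R110 fluorescence (Ex/Em 485/520) after 60 min at room temperature. Normalized to DMSO and 15 uM tetraoctylammonium bromide; AC50 from Hill fit.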

[12] = MultiTox-Fluor Cytotoxicity Assay - LYMP1-003 - Live Cells (AID 962);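 also: 0% = DMSO only and full loss = 92 µM tetraoctylammonium bromide; cytotoxic hits lower the live-cell protease signal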
In short: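 Readout: live-cell fluorescence (Ex/Em=405/510) from GF-AFC cleavage after 60 min MultiTox-Fluor reagent at room temperature. Lymphoblastoid LYMP1-003 cells, 16 hr compound treatment, 37 C. Concentration-response fitted to standard Hill equation for AC50.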

[13] = Cell Viability - LYMP2-013 (AID 970);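 also: series mostly up to about 92 µM; 0% = DMSO only and full inhibition = tetraoctylammonium bromide control; nearly all actives have a fitted effect of over 55% in size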
In short: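 CellTiter-Glo luminescence (cellular ATP) read after 30 min at RT. Cells: human lymphoblastoid line, 2500/well, 24 hr compound exposure at 37 C. Tetraoctylammonium bromide positive control; AC50 via standard Hill fit of qHTS titrations.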

[14] = Cell Viability - LYMP2-023 (AID 975);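 also: cellular ATP measured by luciferase luminescence as viability proxy; series mostly up to about 92 µM; cells exposed to compound for 24 hours at 37 °C; plate controls were DMSO only for no effect and 92 µM tetraoctylammonium bromide control for full effect; nearly all actives have a fitted effect of over 55% in size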
In short: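 CellTiter-Glo luminescence after 30 min at room temperature; decrease in intracellular ATP reflects toxicity. Cells: human lymphoblastoid line, 2500/well, 24 hr compound exposure at 37 C. AC50 fitted to standard Hill equation from concentration-response.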

[15] = Cell Viability - LYMP2-025 (AID 976);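 also: series mostly up to about 92 µM; plate controls were DMSO only for no effect and tetraoctylammonium bromide control for full effect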
In short: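 CellTiter-Glo luminescence (cellular ATP) after 24 h compound exposure at 37 C; LYMP2-025 human lymphoblastoid cells, 2500/well, complete medium. Tetraoctylammonium bromide positive control. AC50 by Hill equation fit of qHTS concentration-response.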

[16] = Cell Viability - LYMP2-007 (AID 979);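 also: cells exposed to compound for 24 h before reading; 0% = DMSO only and the negative end = 92 µM tetraoctylammonium bromide; nearly all actives have a fitted effect of over 60% in size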
In short: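 qHTS cytotoxicity: 2500 cells/well, 5 hr 37 C settle, compound 24 hr 37 C, CellTiter-Glo 30 min RT, luminescence. Decrease in ATP = toxicity. AC50 by standard Hill equation; tetraoctylammonium bromide positive control.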

[17] = Cell Viability - LYMP2-008 (AID 980); also: % is scaled to controls: 0 for no effect and ±100 for the full control effect; nearly all actives have a fitted effect of over 60% in size
In short: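 Luminescent ATP read-out (CellTiter-Glo, 30 min RT) after 24 hr compound exposure at 37 C of human lymphoblastoid cells in complete medium. Decrease in ATP taken as cytotoxicity; AC50 derived by standard Hill fit of qHTS concentration-response data.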

[18] = Cell Viability - LYMP2-026 (AID 989); also: % is scaled to controls: 0 for no effect and ±100 for the full control effect; nearly all actives have a fitted effect of over 50% in size
In short: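 qHTS cytotoxicity: 2500 cells/well, 5 hr 37 C, compound 24 hr 37 C, CellTiter-Glo 30 min RT, luminescence. Tetraoctylammonium bromide positive control. AC50 via standard Hill fit.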

[19] = qHTS Assay for Identification of Small Molecule Inducers of Hypoxia Response (AID 2120; active = well fitted curve in the direction sought with a large enough effect in the signal ratio, with a control signal flat, not every such curve was filed as active; the % refers to the signal ratio; also: 0% is about no effect)
In short: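 Read-out: CCF4 FRET emission ratio 460nm/530nm (excitation 405nm), converted to %Activity, with AC50 fitted across a compound titration. ME-180 cells carried an HRE-driven beta-lactamase reporter; compound exposure 17 h, 37 degrees C.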

[20] = qHTS assay for cell viability of HEK293 cells (AID 743288); details: ATP luminescence (CellTiter-Glo), 18 h, stronger effect = lower value; also: % is scaled to controls: 0 for no effect and ±100 for the full control effect; nearly all actives have a fitted effect of over 50% in size
In short: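 Viable-cell counts were inferred from luciferase-based ATP content in HEK293 cells seeded at 2,000/well, pre-incubated ≥5 h, then dosed with DMSO-solubilised compounds for 18 h at 37 C.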

O=[N+]([O-])c1cccc(O)c1
inactive: outcome [1] | outcome [2] | outcome [3] | outcome [4] | outcome [5] | Potency [6] | Potency [7] | outcome [8] | Potency [9] | outcome [10] | Potency [11] | outcome [12] | Potency [13] | Potency [14] | Potency [15] | Potency [16] | Potency [17] | Potency [18] | Potency [19] | max response [20] -8.12%

Clc1cccc2ccccc12
inactive: outcome [1] | outcome [2] | outcome [3] | outcome [4] | outcome [5] | Potency [6] | Potency [7] | outcome [8] | Potency [9] | outcome [10] | Potency [11] | outcome [12] | Potency [13] | Potency [14] | Potency [15] | Potency [16] | Potency [17] | Potency [18] | Potency [19] | max response [20] -4.26%

O=Cc1ccc(Cl)cc1Cl
inactive: outcome [1] | outcome [2] | outcome [3] | outcome [4] | outcome [5] | Potency [6] | Potency [7] | outcome [8] | Potency [9] | outcome [10] | Potency [11] | outcome [12] | Potency [13] | Potency [14] | Potency [15] | Potency [16] | Potency [17] | Potency [18] | Potency [19] | max response [20] -8.13%

C=C(Cl)CSC(=S)N(CC)CC
inactive: outcome [1] | outcome [2] | outcome [3] | outcome [4] | outcome [5] | Potency [6] | Potency [7] | outcome [8] | Potency [9] | outcome [10] | Potency [11] | outcome [12] | Potency [13] | Potency [14] | Potency [15] | Potency [16] | Potency [18] | Potency [19] | max response [20] 5.22%

C=CC(=O)OCCO
inactive: outcome [1] | outcome [2] | outcome [3] | outcome [4] | outcome [5] | Potency [6] | Potency [7] | outcome [8] | outcome [10] | Potency [11] | outcome [12] | Potency [14] | Potency [15] | Potency [18] | Potency [19] | max response [20] -1.05%

O=[N+]([O-])c1cc(Cl)c(Cl)cc1Cl
inactive: outcome [1] | outcome [2] | outcome [3] | outcome [4] | outcome [5] | Potency [6] | Potency [7] | outcome [8] | Potency [9] | outcome [10] | Potency [11] | outcome [12] | Potency [13] | Potency [14] | Potency [15] | Potency [16] | Potency [17] | Potency [18] | Potency [19] | max response [20] -3.86%

Cl/C=C/CCl
inactive: outcome [1] | outcome [2] | outcome [3] | outcome [4] | outcome [5] | Potency [6] | Potency [7] | outcome [8] | Potency [9] | outcome [10] | Potency [11] | outcome [12] | Potency [13] | Potency [14] | Potency [15] | Potency [16] | Potency [17] | Potency [18] | Potency [19] | max response [20] 2.26%

Brc1cccc(-c2ccccc2)c1
inactive: outcome [1] | outcome [2] | outcome [3] | outcome [4] | outcome [5] | Potency [6] | Potency [7] | outcome [8] | Potency [9] | outcome [10] | Potency [11] | outcome [12] | Potency [13] | Potency [14] | Potency [15] | Potency [16] | Potency [17] | Potency [18] | Potency [19] | max response [20] 8.7%

C=CCOCC1CO1 (centres undefined)
inactive: outcome [1] | outcome [2] | outcome [3] | outcome [4] | outcome [5] | Potency [6] | Potency [7] | outcome [8] | Potency [9] | outcome [10] | Potency [11] | outcome [12] | Potency [13] | Potency [14] | Potency [15] | Potency [16] | Potency [17] | Potency [18] | Potency [19] | max response [20] -5.74%

ClCCBr
inactive: outcome [1] | outcome [2] | outcome [3] | outcome [4] | outcome [5] | Potency [6] | Potency [7] | outcome [8] | Potency [9] | outcome [10] | Potency [11] | outcome [12] | Potency [13] | Potency [14] | Potency [15] | Potency [16] | Potency [17] | Potency [18] | Potency [19] | max response [20] -0.276%

COc1ccccc1N
inactive: outcome [1] | outcome [2] | outcome [3] | outcome [4] | outcome [5] | Potency [6] | Potency [7] | outcome [8] | Potency [9] | outcome [10] | Potency [11] | outcome [12] | Potency [13] | Potency [14] | Potency [15] | Potency [16] | Potency [17] | Potency [18] | Potency [19] | max response [20] -0.892%

Oc1cc(Cl)cc(Cl)c1
inactive: outcome [1] | outcome [2] | outcome [3] | outcome [4] | outcome [5] | Potency [6] | Potency [7] | outcome [8] | Potency [9] | outcome [10] | Potency [11] | outcome [12] | Potency [13] | Potency [14] | Potency [15] | Potency [16] | Potency [17] | Potency [18] | Potency [19] | max response [20] 3.49%

CCOP(=S)(OCC)Oc1nc(Cl)c(Cl)cc1Cl
inactive: outcome [1] | outcome [2] | outcome [3] | outcome [4] | outcome [5] | Potency [6] | Potency [7] | outcome [8] | Potency [9] | outcome [10] | Potency [11] | outcome [12] | Potency [13] | Potency [14] | Potency [15] | Potency [16] | Potency [17] | Potency [18] | Potency [19] | max response [20] -7.97% [middle of 4 runs]

Brc1ccc(Oc2ccc(Br)cc2Br)c(Br)c1
inactive: outcome [1] | outcome [2] | outcome [3] | outcome [4] | outcome [5] | Potency [6] | Potency [7] | outcome [8] | Potency [9] | outcome [10] | Potency [11] | outcome [12] | Potency [13] | Potency [14] | Potency [15] | Potency [16] | Potency [17] | Potency [18] | Potency [19]
